Calls of active or inactive are those of the source.

The first assay in a line: CREB reporter modulators without forskolin, primary screen, cell-based, PC12, CRE-LacZ reporter, unstimulated (AID 1145). As to conditions: no forskolin, luminescence, 4.5 h, higher = more signal, called active from +8 up or from −8 down.
`COC(=O)c1c2oc(c1C(=O)OC)C(=O)N[C@@H](C(C)C)Cn1cc(nn1)C1(CCCCC1)NC(=O)N[C@H](CO)CC2`: the z-score was 2.08 (inactive).
Same read-out and setting: the same measure for `O=C1O[C@@H](c2ccccc2)[C@@H](c2ccccc2)N2[C@@H](c3ccc(OCCO)cc3)[C@]3(C(=O)Nc4ccc(C#CCCO)cc43)[C@@H](C(=O)NC[C@H](O)c3ccccc3)[C@H]12`: -0.141 (inactive); for `CC(c1ccccc1)C(O)C1C=CC2C(=O)N(c3ccccc3)C(=O)C2N1Nc1ccccc1` (stereo not given): 0.246 (inactive).
On to `CC1CC/C=C\[C@H]2OC34C=CCN(Cc5ccccc5)C(=O)[C@H]3N(C(C)CO)C(=O)[C@@H]4C2C(=O)O1` (stereo not given in full), for which the z-score was 1.68 (inactive).

The nature of the next assay: CREB reporter modulators under forskolin, primary screen, cell-based, PC12, CRE-LacZ reporter, forskolin-stimulated (AID 1146).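 Further: PC12 cells with 6xCRE LacZ reporter stimulated by forskolin 10 µM; beta-galactosidase reporter signal reflecting CREB driven transcription.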 Conditions: luminescence, 4.5 h, higher = more signal, called active from +8 up or from −8 down.
For the molecule `COc1ccc([Si](C)(C)[C@@H]2[C@@H](CCO)O[C@]3(C(=O)N(Cc4cccc(N5CCOC5=O)c4)c4ccccc43)[C@H]2C)cc1`, the z-score was -0.905 (inactive).
Turning to `CCOC(=O)C1=CC[C@H]2C(=O)N(c3ccccc3)C(=O)[C@@H]12`, the z-score was -0.0473 (inactive).
Same read-out and setting: with `CCOC(=O)C[C@H]1[C@H](OC(=O)c2ccc(C(=O)c3ccccc3)cc2)[C@@H](NC(=O)Cc2ccc(OC)cc2)c2cc(OCCCO)ccc2N1C(=O)c1ccc2ccccc2n1` the figure was -0.668 (inactive); with `COC(=O)[C@@]1(Cc2ccc(F)cc2)[C@H]2c3cc(C(=O)N(C)C)n(Cc4cc(C)n(C)n4)c3C[C@H]2CN1C(=O)c1ccccc1`, 0.455 (inactive).
Turning to `CCCC[C@@H]1C[C@H]1[C@@H](NC(=O)c1cccnc1)c1ccc(Cl)cc1`, the z-score was 0.834 (inactive).
Take `[N-]=[N+]=Nc1ccccc1C[C@@]1(C(=O)N2CCCCC2)N=C(c2ccc(OCCCO)cc2)O[C@@H]1c1ccccc1N=[N+]=[N-]`: the z-score is -0.929 (inactive).
The same measure, in the same setting: the same measure for `C=CCC(OC(C)=O)[C@@H]1[C@@H](N(Cc2ccc(-c3cccc(C(F)(F)F)c3)o2)C(=O)c2cccc3ccccc23)c2cc(OCCCO)ccc2N1C(=O)Cc1ccc2ccccc2c1` (stereo not given in full): 0.848 (inactive); for `CCCCN1CC=CC23O[C@@H]4C=CCOC(=O)[C@@H]4[C@H]2C(=O)N(CCCCCCO)[C@@H]3C1=O` (stereo not given in full): 1.12 (inactive).
On to `O=C1C2C=CC(C(O)C=Cc3ccc([N+](=O)[O-])cc3)N(n3cnnc3)C2C(=O)N1Cc1ccccc1` (stereo not given), for which the z-score was 0.343 (inactive).
As to `O=C1[C@H]2C=C(Br)[C@H](C[C@@H]2OCCCCCCO)[C@@]12CO2`, the z-score is 1.71 (inactive).
As to `CCCCCCCCCCC(O)C1C=CC2C(=O)NC(=O)C2N1Nc1ccc(Cl)cc1Cl` (stereo not given), the z-score was -0.407 (inactive).
Same read-out and setting: with `C=CC1c2cc(O)c(OC)cc2CCN1Cc1cccc(OC(F)(F)F)c1` (stereo not given) the figure was 1.28 (inactive); with `CC(C)[Si](C#C[Si](C(C)C)(C(C)C)C(C)C)(O[C@H](C)c1cn(Cc2ccccc2)nn1)C(C)C`, -0.624 (inactive); with `O=C1O[C@H](c2ccccc2)[C@H](c2ccccc2)N2[C@H]1[C@@H](C(=O)NC[C@H](O)c1ccccc1)[C@]1(C(=O)Nc3ccc(C#CC4=CCCCC4)cc31)[C@H]2c1ccccc1OCCO`, -0.0119 (inactive).
The same measure, in the same setting: the same measure for `COc1ccc(-c2cc3c(c(Cc4ccccc4)n2)[Si](C(C)C)(C(C)C)OC3)cn1`: 0.877 (inactive); for `C=CCC(OC(C)=O)[C@@H]1[C@@H](N(Cc2ccc(-c3cccc(C(F)(F)F)c3)o2)C(=O)Cc2ccc(OC)cc2)c2cc(OCCCO)ccc2N1C(=O)c1ccc2ccccc2c1` (stereo not given in full): 1.52 (inactive).
On the same count and under the same terms, with `CCC(CC)C(O)C1C=CC2C(=O)N(c3ccccc3)C(=O)C2N1Nc1ccccc1` (stereo not given) the figure was -0.814 (inactive); with `CN1C(=O)C2C=CC(C(O)c3c(F)cccc3Cl)N(NC(=O)OC(C)(C)C)C2C1=O` (stereo not given), 0.947 (inactive).
With `C=C[C@H](C)[C@@H](OC(=O)Nc1ccc(SC)cc1)c1ccc(O)c2ccccc12`, the z-score is 1.69 (inactive).
Still for that read-out and setting: the same measure for `COc1ccccc1CN1C(=O)c2ccccc2[C@@H](C(=O)NCc2ccccc2)[C@@H]1c1ccc(CO)cc1`: -1.35 (inactive); for `O=C1OCC=C[C@H]2OC34C=CCN(Cn5nnc6ccccc65)C(=O)[C@H]3N(CCCCCO)C(=O)[C@@H]4[C@@H]12` (stereo not given in full): -0.29 (inactive).
Same read-out and setting: with `Cc1ccc(S[C@]2(C(=O)NCC(C)C)CC(=O)N(Cc3cc(C(F)(F)F)cc(C(F)(F)F)c3)[C@@H]2c2ccc(CO)cc2)cc1` the figure was 1.02 (inactive); with `CS(=O)(=O)CCOC(=O)C1=CC(CCCO)=CC(C2CC2)N(Cc2cc3c(cc2Br)OCO3)C=C1C(=O)OCCS(C)(=O)=O` (stereo not given), 0.926 (inactive).
Still for that read-out and setting: the same measure for `C=CCOC(=O)[C@H]1[C@@H]2C(=O)O[C@@H](c3ccccc3)[C@@H](c3ccccc3)N2[C@@H](c2ccc(OCCOC(=O)[C@H]3C[C@H]4C(=O)N[C@@H](CCCCN(C)C)C(=O)N4[C@H]3c3cccc(OCCO)c3)cc2)[C@]12C(=O)Nc1ccc(I)cc12`: 0.892 (inactive); for `COc1ccc([Si](C)(C)[C@H]2[C@H](CC(=O)N3CCC[C@H]3CO)O[C@@]3(C(=O)N(Cc4cccc(N5CCOC5=O)c4)c4ccccc43)[C@@H]2C)cc1`: -0.135 (inactive).
On to `O=C1OCCC=C[C@H]2OC34C=CCN(c5ccc(Cl)cc5)C(=O)[C@H]3N(CCCO)C(=O)[C@@H]4C12` (stereo not given in full), for which the z-score was -0.336 (inactive).
As for `COc1ccc(C(O)C2C=CC3C(=O)N(C)C(=O)C3N2N(c2ccccc2)c2ccccc2)c2ccccc12` (stereo not given), the z-score is 1.1 (inactive).
Same read-out and setting: with `COCC(=C=CC[C@H](O)c1cccc(OCCO)c1)CCO` the figure was 0.324 (inactive); with `CC[C@@H]1C=C(C(=O)O)[C@H](c2ccc(C)cc2)N1S(=O)(=O)c1ccc(C)cc1`, 1.03 (inactive); with `O=C1NC(=O)C2C1C=CC(C(O)C1CC=CCC1)N2Nc1ccccn1` (stereo not given), 0.383 (inactive).
As to `COc1ccc(C(=O)Nc2cccc(CN3C(=O)[C@]4(O[C@H](CCn5cc(CCO)nn5)[C@@H]([Si](C)(C)c5ccc(OC)cc5)[C@@H]4C)c4ccccc43)c2)cc1`, the z-score was -1.52 (inactive).
Still for that read-out and setting: the same measure for `CS(=O)(=O)CCOC(=O)C1=CC(CCCO)=CC(c2ccc(CN3CCCC3)cc2)N(Cc2cccc(OC(F)(F)F)c2)C=C1C(=O)OCCS(C)(=O)=O` (stereo not given): -0.0478 (inactive); for `COC(=O)c1c2oc(c1C(=O)OC)C(=O)N[C@@H](C(C)C)Cn1cc(nn1)C1(CCCCC1)NC(=O)N[C@H](CO)CC2`: -0.178 (inactive).
For `O=C1O[C@@H](c2ccccc2)[C@@H](c2ccccc2)N2[C@@H](c3ccc(OCCO)cc3)[C@]3(C(=O)Nc4ccc(C#CCCO)cc43)[C@@H](C(=O)NC[C@H](O)c3ccccc3)[C@H]12`, the z-score is 0.119 (inactive).
As for `CC(c1ccccc1)C(O)C1C=CC2C(=O)N(c3ccccc3)C(=O)C2N1Nc1ccccc1` (stereo not given), the z-score is 0.379 (inactive).
Take `CC1CC/C=C\[C@H]2OC34C=CCN(Cc5ccccc5)C(=O)[C@H]3N(C(C)CO)C(=O)[C@@H]4C2C(=O)O1` (stereo not given in full): the z-score was -0.0203 (inactive).

(Values after PubChem BioAssay.)
